Here are results for twelve molecules from PubChem BioAssay (Tox21).

The structures appear in SMILES notation. Records with an inconclusive call do not appear. More than one record can exist for a structure, and the calls need not agree. Calls of active or inactive are those of the source. Unless noted, calls come from the whole dose curve.

In assay [1] the target is Peroxisome proliferator-activated receptor delta (Homo sapiens) (UniProt Q03181). Briefly: qHTS assay to identify small molecule agonists of the peroxisome proliferator-activated receptor delta (PPARd) signaling pathway (AID 743212). Note: % is set by controls: 0 for no effect and ±100 for the full control effect. In short, it runs like this:
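Quantitative high-throughput agonist screen in a HEK293H beta-lactamase reporter line under UAS control. Compounds in DMSO, at 37 C. Fluorescence read after 2 h with FRET substrate at room temperature.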
In general terms: qHTS replaces the single test concentration by a dilution series.

Assay [2] can be described thus: qHTS assay to identify small molecule antagonists of the peroxisome proliferator-activated receptor delta (PPARd) signaling pathway - cell viability counter screen (AID 743213; active = well fitted curve in the direction sought with a large enough effect in the repeat runs; an effect the other way counts as inactive or inconclusive; note: % is set by controls: 0 for no effect and ±100 for the full control effect; nearly all actives have a fitted effect of over 50% in size). In short, it runs like this:
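PPARd-bla HEK293H cells were treated with compounds plus agonist L165041 (300 nM final) for 17 h at 37 C. Viability was then read in the same wells by CellTiter-Glo luminescence after 30 min at room temperature.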

The target of assay [3] is Bile acid receptor (Homo sapiens) (UniProt Q96RI1). The experiment in a line: qHTS assay to identify small molecule antagonists of the farnesoid-X-receptor (FXR) signaling pathway (AID 743217; active = well fitted inhibition curve with a large enough effect in the signal ratio in the repeat runs, not every such curve was filed as active; the % refers to the signal ratio; note: % is set by controls: 0 for no effect and ±100 for the full control effect). The method in brief:
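GeneBLAzer FXR-UAS-bla HEK 293T, CDCA-stimulated (50 uM final). Compound treatment 16 h, 37 °C. Detection: beta-lactamase cleavage of B/G FRET substrate, fluorescence.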

Assay [4] in a line: qHTS assay to identify small molecule agonists of the farnesoid-X-receptor (FXR) signaling pathway - cell viability counter screen (AID 743218; active = well fitted curve in the direction sought with a large enough effect in the repeat runs; an effect the other way counts as inactive or inconclusive; note: % is set by controls: 0 for no effect and ±100 for the full control effect; nearly all actives have a fitted effect of over 45% in size). The method in brief: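 Parallel cytotoxicity test: compound-treated (16 h, 37 C) HEK 293T FXR-bla reporter cells were lysed with CellTiter-Glo and luminescence recorded.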
The target of assay [5] is Bile acid receptor (Homo sapiens) (UniProt Q96RI1). The experiment in a line: qHTS assay to identify small molecule agonists of the farnesoid-X-receptor (FXR) signaling pathway (AID 743220; active = well fitted activation curve with a large enough effect in the signal ratio in the repeat runs, not every such curve was filed as active; the % refers to the signal ratio; note: % is set by controls: 0 for no effect and ±100 for the full control effect). The method in brief:
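Beta-lactamase reporter under UAS control in GeneBLAzer FXR HEK 293T cells (5000/well) measured with LiveBLAzer FRET substrate after 2 h at room temperature. Compound exposure lasted 16 h at 37C.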

Assay [6] can be described thus: qHTS assay to identify small molecule antagonists of the farnesoid-X-receptor (FXR) signaling pathway - cell viability counter screen (AID 743221; active = well fitted cell-killing curve with a large enough effect in the repeat runs, not every such curve was filed as active; note: % is set by controls: 0 for no effect and ±100 for the full control effect; nearly all actives have a fitted effect of over 50% in size). The method in brief: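 Luminescence from CellTiter-Glo measures cytotoxicity in GeneBLAzer FXR-UAS-bla HEK 293T cells. Cells were exposed to compounds with 50 uM chenodeoxycholic acid (final) for 16 h at 37 C, in wells also used for the reporter readout.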

In assay [7] the target is Vitamin D3 receptor (Homo sapiens) (UniProt P11473). The experiment in a line: qHTS assay to identify small molecule agonists of the vitamin D receptor (VDR) signaling pathway (AID 743222). Note: % is set by controls: 0 for no effect and ±100 for the full control effect. The method in brief: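 In VDR-bla cells, compound-induced beta-lactamase expression is quantified by FRET substrate fluorescence. Treatment lasts 16 h at 37C; substrate develops 2 h at room temperature.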
Vitamin D3 receptor (Homo sapiens), sequence (P11473 whole entry, looked up): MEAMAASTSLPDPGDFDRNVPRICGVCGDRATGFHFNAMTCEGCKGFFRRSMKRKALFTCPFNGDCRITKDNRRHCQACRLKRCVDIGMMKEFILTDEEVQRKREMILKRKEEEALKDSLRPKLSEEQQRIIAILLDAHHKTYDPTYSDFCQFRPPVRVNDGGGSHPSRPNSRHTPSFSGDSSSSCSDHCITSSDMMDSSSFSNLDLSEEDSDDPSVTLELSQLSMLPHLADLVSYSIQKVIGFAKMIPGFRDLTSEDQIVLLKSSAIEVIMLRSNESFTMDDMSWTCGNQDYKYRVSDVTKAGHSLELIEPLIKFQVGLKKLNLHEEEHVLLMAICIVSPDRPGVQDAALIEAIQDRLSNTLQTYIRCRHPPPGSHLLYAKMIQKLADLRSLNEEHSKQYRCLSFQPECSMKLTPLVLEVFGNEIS

Assay [8] has the same target. Briefly: qHTS assay to identify small molecule antagonists of the vitamin D receptor (VDR) signaling pathway (AID 743223; active = well fitted inhibition curve with a large enough effect in the signal ratio in the repeat runs, not every such curve was filed as active; the % refers to the signal ratio; note: % is set by controls: 0 for no effect and ±100 for the full control effect). The method in brief:
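Antagonist mode uses 1alpha,25-dihydroxyvitamin D3 at 3 nM final as stimulus. VDR-bla cells receive compounds in DMSO, incubate 16 h at 37C, then a beta-lactamase FRET substrate for 2 h at room temperature before fluorescence measurement.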

A short description of assay [9]: qHTS assay to identify small molecule agonists of the vitamin D receptor (VDR) signaling pathway - cell viability counter screen (AID 743224; active = well fitted curve in the direction sought with a large enough effect in the repeat runs; an effect the other way counts as inactive or inconclusive; note: series mostly up to about 63 µM; % is set by controls: 0 for no effect and ±100 for the full control effect; nearly all actives have a fitted effect of over 50% in size). In short, it runs like this: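 Plated VDR-bla cells (4 h, 37C) received compound, incubated 16 h, then LiveBLAzer substrate 2 h RT; CellTiter-Glo added afterwards, luminescence read at 30 min.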
Assay [10] in a line: qHTS assay to identify small molecule antagonists of the vitamin D receptor (VDR) signaling pathway - cell viability counter screen (AID 743225; active = well fitted curve in the direction sought with a large enough effect in the repeat runs; an effect the other way counts as inactive or inconclusive; note: % is set by controls: 0 for no effect and ±100 for the full control effect; nearly all actives have a fitted effect of over 50% in size). The method in brief:
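Read-out: CellTiter-Glo luminescence measured 30 min after reagent addition at room temperature. Cells were VDR-bla HEK 293T exposed 16 h at 37C, 5% CO2, to compound with 3 nM final calcitriol agonist.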

The nature of assay [11]: qHTS assay to identify small molecule agonists of the NFkB signaling pathway (AID 1159509; active = well fitted curve in the direction sought with a large enough effect in the signal ratio in the repeat runs, not every such curve was filed as active; the % refers to the signal ratio). The method in brief:
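After overnight attachment, reporter cells received test compounds, DMSO or positive controls and were incubated 5 hr at 37 C. FRET substrate was then added for 1.5 hr at room temperature before dual-emission fluorescence reading.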

Assay [12] in a line: qHTS assay to identify small molecule agonists of the NFkB signaling pathway - cell viability counter screen (AID 1159515). Note: series mostly up to about 61 µM; % is set by controls: 0 for no effect and ±100 for the full control effect; nearly all actives have a fitted effect of over 55% in size. In short, it runs like this:
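Using the same wells as the NFkB reporter read, ME-180 NFkB-bla cells given compounds for 5 hr were assessed for viability via CellTiter-Glo, with luminescence taken after a 30 min room-temperature incubation.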

The nature of assay [13]: qHTS assay to identify small molecule agonists of the endoplasmic reticulum stress response signaling pathway (AID 1159516; active = well fitted activation curve with a large enough effect in the signal ratio in the repeat runs, not every such curve was filed as active; the % refers to the signal ratio; note: % is set by controls: 0 for no effect and ±100 for the full control effect). In short, it runs like this:
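An ESRE-bla HeLa cell assay: compounds were pin-transferred from DMSO onto overnight-plated cells and left 5 hr at 37 C. Substrate was then loaded for 2 hr at room temperature before reading fluorescence at 460 nm and 530 nm.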

Assay [14] can be described thus: qHTS assay to identify small molecule agonists of the endoplasmic reticulum stress response signaling pathway - cell viability counter screen (AID 1159517). In short, it runs like this: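 Counter-screen wells were identical to the reporter wells. Cells were plated at 1,500 per well and dosed for 5 hr, then read for luminescence 30 min after CellTiter-Glo addition.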

A short description of assay [15]: qHTS assay to identify small molecule antagonists of the retinoid-related orphan receptor gamma (ROR-gamma) signaling pathway - cell viability counter screen (AID 1159520; active = well fitted curve in the direction sought with a large enough effect in the repeat runs; an effect the other way counts as inactive or inconclusive). In short, it runs like this: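 Tet-on ROR gamma CHO cells were given compounds for 2 hr, then doxycycline hyclate at 1 uM final, and incubated 16 hr at 37 C. Viability was measured as ATP content by CellTiter-Glo luminescence.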

A short description of assay [16]: qHTS assay to identify small molecule agonists of the AP-1 signaling pathway - cell viability counter screen (AID 1159525). Note: nearly all actives have a fitted effect of over 55% in size. Note: potency is the fitted concentration of half-maximal effect. The method in brief:
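AP-1-bla ME-180 cells in Opti-MEM with 0.5% dialyzed FBS, compound exposure 5 h at 37 C in 15-point titration. Viability read in the same wells as ATP content by CellTiter-Glo luminescence, normalised to tetra-n-octylammonium bromide and DMSO controls.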

Assay [17] can be described thus: qHTS assay to identify small molecule agonists of the AP-1 signaling pathway (AID 1159526). Note: % is set by controls: 0 for no effect and ±100 for the full control effect.
The target in assay [18] is Retinoic acid receptor RXR-alpha (Homo sapiens) (UniProt P19793). Briefly: qHTS assay to identify small molecule agonists of the RXR signaling pathway (AID 1159527). Note: % is set by controls: 0 for no effect and ±100 for the full control effect; nearly all actives have a fitted effect of over 35% in size. In short, it runs like this:
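Read-out: beta-lactamase FRET ratio (405 nm excitation, 460 and 530 nm emission) after 2 hr substrate loading at room temperature. Cells were RXR-alpha-UAS-bla HEK 293T treated with compounds for 16 hr in 2% charcoal-stripped FBS medium.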

Assay [19] has as its target Nuclear receptor ROR-gamma (Homo sapiens) (UniProt P51449). The experiment in a line: qHTS assay to identify small molecule antagonists of the retinoid-related orphan receptor gamma (ROR-gamma) signaling pathway (AID 1159521; active = well fitted curve in the direction sought with a large enough effect in the repeat runs; an effect the other way counts as inactive or inconclusive; note: nearly all actives have a fitted effect of over 50% in size; note: potency is the fitted concentration of half-maximal effect). In short, it runs like this: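 CHO Tet-on RORγ, RORE-luc reporter. Cpd 2 h pre-incubation, then dox hyclate 1 uM final, 16 h, 37 C/5% CO2. ONE-Glo luminescence; decrease = antagonist.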

Assay [20] concerns the target Peroxisome proliferator-activated receptor delta (Homo sapiens) (UniProt Q03181). Briefly: qHTS assay to identify small molecule antagonists of the peroxisome proliferator-activated receptor delta (PPARd) signaling pathway (AID 743215; active = well fitted inhibition curve with a large enough effect in the signal ratio in the repeat runs, not every such curve was filed as active; the % refers to the signal ratio). The method in brief:
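HEK293H UAS-bla, PPARd; agonist L165041 300 nM final with cpd in DMSO; 37 C 17 h; FRET substrate, RT 2 h; fluorescence intensity.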

Retinoic acid receptor RXR-alpha (Homo sapiens), sequence (P19793 whole entry, looked up): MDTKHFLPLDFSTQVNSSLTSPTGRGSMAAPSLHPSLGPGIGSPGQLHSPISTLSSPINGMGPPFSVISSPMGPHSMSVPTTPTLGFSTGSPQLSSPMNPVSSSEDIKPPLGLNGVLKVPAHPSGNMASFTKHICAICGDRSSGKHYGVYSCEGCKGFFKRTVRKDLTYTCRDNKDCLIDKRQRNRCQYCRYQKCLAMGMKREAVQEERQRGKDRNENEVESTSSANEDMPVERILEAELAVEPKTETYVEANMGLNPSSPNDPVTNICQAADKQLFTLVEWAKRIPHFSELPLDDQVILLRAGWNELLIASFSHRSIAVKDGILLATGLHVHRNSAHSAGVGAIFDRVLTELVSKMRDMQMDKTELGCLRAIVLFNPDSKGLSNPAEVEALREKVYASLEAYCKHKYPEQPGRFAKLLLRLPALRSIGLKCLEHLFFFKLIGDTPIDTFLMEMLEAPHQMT
Peroxisome proliferator-activated receptor delta (Homo sapiens), sequence (Q03181 whole entry, looked up): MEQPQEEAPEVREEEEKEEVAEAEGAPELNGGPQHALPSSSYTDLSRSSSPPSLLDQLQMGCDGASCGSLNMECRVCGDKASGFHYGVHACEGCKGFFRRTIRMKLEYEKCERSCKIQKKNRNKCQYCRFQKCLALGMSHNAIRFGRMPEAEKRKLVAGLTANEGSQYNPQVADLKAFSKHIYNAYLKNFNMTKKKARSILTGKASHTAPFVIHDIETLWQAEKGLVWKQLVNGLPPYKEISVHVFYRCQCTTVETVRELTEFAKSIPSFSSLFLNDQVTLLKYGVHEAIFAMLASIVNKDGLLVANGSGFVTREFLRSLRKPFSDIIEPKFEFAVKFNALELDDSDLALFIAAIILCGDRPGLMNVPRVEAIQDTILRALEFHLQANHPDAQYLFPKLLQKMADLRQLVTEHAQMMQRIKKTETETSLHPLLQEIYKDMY
Bile acid receptor (Homo sapiens), sequence (Q96RI1 whole entry, looked up): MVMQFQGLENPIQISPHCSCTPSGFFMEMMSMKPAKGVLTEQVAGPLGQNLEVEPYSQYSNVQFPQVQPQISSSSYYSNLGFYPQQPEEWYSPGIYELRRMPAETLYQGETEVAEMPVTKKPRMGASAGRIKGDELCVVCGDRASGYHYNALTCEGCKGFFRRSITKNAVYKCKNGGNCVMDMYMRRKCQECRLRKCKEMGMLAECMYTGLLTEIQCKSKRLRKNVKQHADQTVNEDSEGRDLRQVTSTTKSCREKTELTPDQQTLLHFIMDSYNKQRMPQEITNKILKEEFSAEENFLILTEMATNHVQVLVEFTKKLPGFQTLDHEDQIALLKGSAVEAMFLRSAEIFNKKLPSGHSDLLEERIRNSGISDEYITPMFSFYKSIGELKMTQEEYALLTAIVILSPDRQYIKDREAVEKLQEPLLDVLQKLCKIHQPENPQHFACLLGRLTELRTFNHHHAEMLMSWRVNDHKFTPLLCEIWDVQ

Consider `O=c1[nH]c(=O)n([C@H]2C[C@H](O)[C@@H](CO)O2)cc1Br`, for which the molecule was called inactive in [1], in assay [2], in [3], in [5], in [7] and in assay [8]. Further, the molecule was called inactive in assay [10], in [11], in assay [12], in assay [13], in assay [14] and in [17]. Besides, the Potency result in assay [4], in assay [6], in [9], in assay [15], in [16] and in assay [18] was “inactive” each time.

For the molecule `CC(C)c1ccc(S(=O)(=O)O)cc1`, the outcome in assay [2], in assay [10], in [11], in [12], in assay [13] and in [14] was inactive. In addition, the result in [17] was inactive. In addition, the Potency entry in [4], in assay [6], in assay [15], in assay [19] and in assay [16] was “inactive” throughout.

As to `NNc1nncc2ccccc12`, the molecule was called inactive in assay [2], in [7], in assay [8], in assay [10], in assay [11] and in assay [12]. For the same molecule, the call in assay [13] and in [14] was inactive. The Potency entry in [4], in [6], in assay [15], in assay [19] and in assay [16] was “inactive” in each case. The activation in [17] is -4.28% [at 15.8 µM] (inactive).

Turning to `C=C(C)C(=O)O[C@H]1C[C@@H]2CC[C@@]1(C)C2(C)C`, the molecule was called inactive in [1], in assay [2], in [7], in assay [8], in [10] and in assay [11]. For the same molecule, the call in [12], in assay [13], in assay [14] and in assay [17] was inactive. Besides, the Potency result in assay [4], in [9] and in assay [15] was “inactive” each time. Besides, the Potency is 963 nM (active) and inactive in [19]; 4.87 µM (active) and inactive in [16].

On to `CN(C)CCOCCN(C)C`, for which the result in assay [1], in [3], in assay [5], in [7], in [8] and in assay [11] was inactive. For the same molecule, the molecule was called inactive in [12], in assay [13], in assay [14] and in assay [17]. Moreover, the Potency entry in assay [20], in assay [4], in assay [6], in [9], in assay [15] and in assay [19] was “inactive” in each case. Moreover, the Potency entry in assay [16] is “inactive”.

For `CCCC(C)=O`, the outcome in assay [1], in assay [2], in assay [3], in assay [5], in assay [11] and in [12] was inactive. Also, the molecule was classed as inactive in assay [13], in assay [14] and in assay [17]. Moreover, the Potency result in assay [20], in [4], in [6], in [9], in assay [19] and in [16] was “inactive” throughout. In addition, the Potency entry in assay [18] is “inactive”.

Take `CCCCCCCCCCCCCCO`: the molecule was called inactive in [2], in [7], in [8], in [11], in [12] and in assay [13]. Besides, the outcome in assay [14] and in assay [17] was inactive. For the same molecule, the Potency entry in assay [4], in assay [15] and in [16] was “inactive” each time.

Consider `CC(c1cc2ccccc2s1)N(O)C(N)=O` (stereo not drawn), for which the outcome in assay [1], in assay [2], in assay [7], in assay [8], in assay [10] and in [11] was inactive. In addition, the result in assay [12], in assay [13], in assay [14] and in [17] was inactive. In addition, the Potency result in assay [20], in assay [4], in assay [9], in assay [16] and in assay [18] was “inactive” each time.

With `CCCCC(CC)COC(=O)C(C#N)=C(c1ccccc1)c1ccccc1` (stereo not drawn), the result in assay [1], in assay [2], in [7], in assay [8], in assay [11] and in assay [12] was inactive. The call in assay [13], in assay [14] and in assay [17] was inactive. The Potency entry in [4], in assay [9] and in assay [16] was “inactive” throughout.

On to `O=c1[nH]c(=O)n([C@H]2CCCO2)cc1F`, for which the result in assay [1], in assay [2], in assay [11], in assay [12], in assay [13] and in assay [14] was inactive. Further, the call in [17] was inactive. The Potency result in [4], in assay [9] and in assay [16] was “inactive” throughout.

`Cc1ccc(N(C)C)cc1`: the molecule was classed as inactive in assay [1], in assay [2], in [7], in assay [8], in assay [11] and in [12]. For the same molecule, the outcome in assay [13], in [14] and in [17] was inactive. The Potency entry in assay [20], in assay [4], in assay [6] and in [16] was “inactive” throughout.

As to `CC1=CC(=O)NS(=O)(=O)O1`, the molecule was classed as inactive in assay [2], in assay [3], in assay [5], in assay [7], in assay [8] and in assay [11]. The molecule was classed as inactive in assay [12], in [13], in assay [14] and in assay [17]. Also, the Potency entry in assay [4], in [6], in assay [19], in assay [16] and in [18] was “inactive” throughout.
